# Bioassay records from PubChem BioAssay.
# A selection: hits, their analogues and other compounds. The true share with any hit is near 1.1%.
# Vaccinia Venus: qHTS for Stage-Specific Inhibitors of Vaccinia Orthopoxvirus: Venus Reporter Primary qHTS | Vaccinia virus Venus reporter expression, fluorescence | Potency, µM (top dose mostly 36.5 µM), for the others: at the top dose activity change, negative = inhibition, usual class: inhibitors | 0.46% of 330,000 active | AID 720580, 2013; calls by dose curve; tested in A549 cells; also: nearly all actives have a fitted effect of over 30% in size
# VACV mCherry inh: qHTS for Stage-Specific Inhibitors of Vaccinia Orthopoxvirus: mCherry Reporter Primary qHTS; Potency, µM (titrated, usually from 36.5 µM), inactives show at the highest dose activity change, negative = inhibition, hits mostly inhibitors; Vaccinia virus mCherry reporter infection, fluorescence; 0.63% of 310,000 active; AID 720579, 2013; calls by dose curve; tested in A549 cells; also: nearly all actives have a fitted effect of over 35% in size
# AmpC inh detg: qHTS Inhibitors of AmpC Beta-Lactamase (assay with detergent); P00811; AmpC hydrolysis of nitrocefin, absorbance 480 nm, 0.01% Triton; Potency, µM (doses to about 114 µM), inactives show at the highest dose activity change, negative = inhibition, actives largely listed as inhibitors; 0.041% of 370,000 active; AID 485294, 2010;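 also: 0% = no-compound wells and -100% = no-enzyme wells; nearly all actives have a fitted effect of over 25% in size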
# Target sequence (P00811 whole entry, looked up): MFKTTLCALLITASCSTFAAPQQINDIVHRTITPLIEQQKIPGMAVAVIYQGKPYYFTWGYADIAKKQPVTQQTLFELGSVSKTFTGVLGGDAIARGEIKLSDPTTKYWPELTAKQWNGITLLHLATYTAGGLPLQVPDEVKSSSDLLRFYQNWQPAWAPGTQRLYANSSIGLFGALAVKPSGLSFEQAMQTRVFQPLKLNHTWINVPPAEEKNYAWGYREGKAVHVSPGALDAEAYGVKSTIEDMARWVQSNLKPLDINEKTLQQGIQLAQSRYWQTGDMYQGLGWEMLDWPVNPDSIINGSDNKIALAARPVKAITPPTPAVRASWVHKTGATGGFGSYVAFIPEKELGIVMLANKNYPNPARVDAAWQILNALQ
#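 AmpC (5.3 nM in the dispensed reagent) in 20 mM phosphate pH 7.0 with 0.01% (detergent screen) or 0.0001% Triton X-100 was preincubated with compounds for 15 min at room temperature. Nitrocefin was then added from an 800 uM solution, and hydrolysis was followed at 480 nm.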
# AmpC inh no detg: qHTS Inhibitors of AmpC Beta-Lactamase (assay without detergent) | AmpC nitrocefin hydrolysis, absorbance 480 nm, 0.0001% Triton | Potency, µM (top dose mostly 57.1 µM), inactives show at the highest dose activity change, negative = inhibition, usual class: inhibitors | P00811 | 0.52% of 330,000 active | AID 485341, 2010;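 also: plate controls were no compound for no effect and no enzyme for full effect; nearly all actives have a fitted effect of over 20% in size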
#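 20 mM phosphate pH 7.0 + 0.01% (detergent screen) or 0.0001% Triton X-100; 5.3 nM AmpC reagent; cpd preinc 15 min RT; nitrocefin (800 uM stock) to start; A480 q20 s × 4 min; Activity was normalised to no-enzyme and no-compound control wells.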
# An asterisk follows results filed as active; i = inactive; ? = inconclusive; / = no result given; ! = a repeat was not active; [ ] = dose if it differs, or a comment. Unless noted, calls follow the shape of the dose curve; as a rule, active = well fitted curve in the direction sought with a large enough effect; inconclusive = small, poorly fitted or top-dose-only effect, or another doubt; inactive = no such curve, though single readings can be large; an effect the other way counts as inactive or inconclusive. Unless noted, % is scaled to controls: 0 for no effect and ±100 for the full control effect; potency is read from the fitted curve at half-maximal effect.
SMILES,Vaccinia Venus,VACV mCherry inh,AmpC inh detg,AmpC inh no detg
C/C(=N/NS(=O)(=O)c1ccc(C)cc1C)c1c[nH]c2ccccc12,-24%,5µM*,?,-36%
Cc1nc([N+](=O)[O-])c(Br)n1CC(=O)c1ccccc1,2.2µM*,/,4%,-10%
CN(C)c1ccc(/C=C/c2ccnc3ccc(F)cc23)cc1,-42%,-39%,/,/
CCn1c(-c2cccc(OC)c2)nc2cc(NC(C)=O)cc(C(=O)N3CCCC(C(C)=O)C3)c21 (stereo unspecified),-9%,-16%,/,/
Cc1cc(N/N=C/c2ccc(O)cc2O)nc(-c2ccccc2O)n1,6.3µM*,2.8µM*,-10%,?
CCN1CCN(Cc2ccc(NC(=O)c3ccc(C)c(NC(=O)c4cncc(-c5cccs5)c4)c3)cc2C(F)(F)F)CC1,16µM*,?,/,/
COc1ccc(C(NC(=O)C(C)C)c2ccc3cccnc3c2O)cc1 (stereo unspecified),?,4.5µM*,-4%,-1%
COc1ccc(C2CC(O)(c3ccccc3)Oc3cc(OC)c(OC)c(OC)c32)cc1 (stereo unspecified),-26%,-22%,14%,11%
Cc1cc(C)cc(NS(=O)(=O)c2cnc(Cl)c(Cl)c2)c1,?,/,-4%,-15%
CCOC(=O)c1c(C)[nH]c(C(=O)OC(C(=O)N(C)C)c2ccccc2)c1C (stereo unspecified),-17%,-20%,/,/
CC(C)CN(C(=O)c1ccc([N+](=O)[O-])s1)c1c(N)n(Cc2ccccc2)c(=O)[nH]c1=O,?,20µM*,-9%,-52%
CCOC(=O)C1CCCCN1C(=O)c1cnn(-c2nccc(-c3cc(C)sc3C)n2)c1C1CC1 (stereo unspecified),-19%,-24%,/,/
COC(=O)[C@@H]1CCCN1Cc1ccc2c(c1)CN(Cc1coc3ccc(C)cc3c1=O)CCO2,-10%,-15%,/,/
CC(O)(COc1ccccc1)c1ccc2c(c1)CN(Cc1cccc3ncccc13)CCO2 (stereo unspecified),-4%,-19%,/,/
c1ccc(-c2nc(-c3cccnc3)n[nH]2)cc1,/,/,-9%,-41%
CN(C)/C=C1\C(=O)ON=C1c1ccccc1,-8%,i,2%,-15%
O=C(NNC(=O)c1cc2ccccc2cc1O)Nc1ccccc1F,/,/,-3%,18µM*
O=C(NCc1ccccc1F)C(=O)NCC1CCCN1S(=O)(=O)c1ccccc1 (stereo unspecified),-2%,-29%,?,35µM*
CC(C)C(=O)NC(NC(=S)Nc1cccc2cccnc12)C(Cl)(Cl)Cl (stereo unspecified),/,/,-3%,10µM*
CN(C)c1ccc(/C=C/c2ccnc3ccc(Br)cc23)cc1,11%,?,/,/
O=C(Nc1ccccc1N1CCOCC1)c1ccc([N+](=O)[O-])o1,?,11µM*,3%,-10%
CCOc1ccc(/C=C/C(=O)Oc2ccccc2)cc1,-10%,-13%,-10%,-1%
O=S(=O)(CCN1CCSCC1)c1ccccc1,?,13µM*,7%,-17%
COc1ccccc1-c1ccc(C(=O)NCCN2CCOCC2)c(N2CCN(c3ccccc3F)CC2)n1,-6%,-20%,/,/
COc1cc(/C=N/NC(=O)c2ccccc2)ccc1O,/,/,-3%,-29%
SMILES,Vaccinia Venus,VACV mCherry inh,AmpC inh detg,AmpC inh no detg
CCN1C(=O)CC(c2ccccc2)N(C2CCCC2)c2nc(Nc3ccc(C(=O)NC4CCN(C)CC4)cc3OC)ncc21 (stereo unspecified),?,-25%,/,189%
CC(=NCC1CCCO1)c1c(O)n(Cc2ccccc2)c(=O)[nH]c1=O (stereo unspecified),-11%,i,7%,2.2µM*
Cc1c(Nc2ncnc3c2cnn3-c2ccccc2)c(=O)n(-c2ccccc2)n1C,-12%,0%,5%,0.14µM*
COc1ccc2cc3cc(C(=O)NCc4ccco4)oc3nc2c1,/,/,-1%,-13%
NC(=O)c1ccsc1NC(=O)CSc1nnc(Nc2ccccc2)s1,/,/,2%,14µM*
Cc1ccccc1NC(=O)COC(=O)/C=C/c1cn(-c2ccccc2)nc1-c1cccnc1,-6%,-14%,-6%,-21%
O=C(NCC1Cc2cccc(-c3cccnc3)c2O1)c1cc(-c2ccccc2)n[nH]1 (stereo unspecified),-16%,i,/,/
CCC1CN(CCNC(=O)c2ccnc(Cl)c2)Cc2cc(OC)ccc2O1 (stereo unspecified),-4%,-6%,/,/
COc1cc(-c2nc(C)cnc2C)cc2c1OCCN(C(=O)Cc1cc(OC)c(OC)c(OC)c1)C2,10%,-9%,/,/
C=C1C(=O)OC2C1CCC(C)=C1C(=O)C3OC3(C)C12 (stereo unspecified),?,11µM*,/,/
COc1cccc(/C=N/Nc2nnc(C)n2N)c1O,?,7.1µM*,1%,-16%
COc1ccc(-c2csc(NC(=O)c3ccc(S(=O)(=O)N4CCc5ccccc5C4)cc3)n2)cc1,-17%,-20%,?,8.9µM*
CCOC(=O)N1CCC(Nc2c(NCCCOC)c(=O)c2=O)CC1,/,/,0%,0.25µM*
CCN1CCN(Cc2ccc(NC(=O)c3cc(NC(=O)c4cnnc5ccccc45)cc(OC)c3)cc2C(F)(F)F)CC1,10µM*,?,4%,98%
COC(=O)c1ccccc1-c1cc(C)cc2c1OC(CNC(=O)C1CCCO1)C2 (stereo unspecified),-18%,-20%,/,/
Cc1nc2cc(NC(=O)[C@@H]3C[C@@H](Sc4ccccn4)CN3Cc3ccccc3F)ccc2s1,-19%,-21%,/,/
Cc1cc(C)cc(C(=O)Nc2ccc(NC(=O)c3cccs3)cc2)c1,?,10µM*,-8%,?
CCCOCc1cc(CN2CCN(c3cccc(Cl)c3)CC2)c(O)c2ncccc12,-23%[7.34 µM],2.8µM*,24%,/
COC(=O)c1cnn(-c2nc(OC)cc(OC)n2)c1C,3%,-4%,-6%,-1%
CC(C)C[C@H](N)c1nnc(S(=O)(=O)Cc2cccc(F)c2)o1,-1%,-8%,3.5µM*,4.5µM*
N#Cc1ccc(Nc2nc(-c3ccc(O)cc3O)cs2)cc1C(F)(F)F,11µM*,?,12%,-17%
Cc1cc(=O)[nH]c(SCC(=O)Nc2nc(-c3ccccc3)cs2)n1,11%,-8%,1%,-36%
CC(=O)OC1(C)CC(C)C(=O)C(C(O)CC2CC(=O)NC(=O)C2)C1 (stereo unspecified),0.1µM*,?,/,/
O=C1NC(=O)N(CCc2ccc(F)cc2)C(=O)/C1=C/c1ccco1,37%,29%,?,18µM*
O=C(NCc1ccccc1Cl)c1cccc2c1C(=O)c1ccc(-c3ccc(OC(F)(F)F)cc3)cc1S2(=O)=O,10µM*,?,/,-6%
SMILES,Vaccinia Venus,VACV mCherry inh,AmpC inh detg,AmpC inh no detg
CC1CCN(S(=O)(=O)c2ccc(NC(=O)C3CSC4(C)CCC(=O)N34)cc2)CC1 (stereo unspecified),-13%,-23%,?,14µM*
CN1C2CCC1/C(=C\c1ccc(F)cc1)C(=O)/C2=C/c1ccc(F)cc1,-4%,-12%,-5%,-15%
O=C1c2ccccc2-c2n[nH]c3cccc1c23,-16%,11µM*!,/,/
C[C@H](NC(=O)c1ncn2c1c(=O)[nH]c1ccccc12)c1ccccc1,-6%,-20%,/,/
Cc1cnc(-n2ncc(C(=O)N(CCO)C(C)C)c2-c2cccs2)nc1-c1ccc(F)cc1,-16%,-18%,/,/
COC(=O)c1cccc(C(=O)NCc2nc(-c3ccccc3NC(C)=O)oc2C)c1,8%,-7%,/,/
NC(=S)N/N=C/c1ccccc1O,/,/,6%,-11%
